Compounds with a hit are over-represented: about 7.7% of the library has one in this group of screens.
Tb PYK inh – qHTS of Trypanosoma Brucei Inhibitors. pyruvate kinase (Trypanosoma brucei), Q57TT1. actives 0.12% (n = 410,000). AID 624173, 2012. Potency, µM (highest dose often 76.8 µM), actives largely listed as inhibitors. TbPYK enzyme, Kinase-Glo Plus ATP luminescence, 45 min; further: nearly all actives have a fitted effect of over 50% in size
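Luminescence from Kinase-Glo Plus, added after a 45-minute room-temperature reaction, served as the end-point read-out. The enzyme and substrate were preincubated with compound before ADP (130 uM final) initiated turnover. Concentration-effect curves came from normalized qHTS data.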
RE007 growth inh – qHTS Assay for Inhibitors of the HIV-1 protein Vpr | actives 0.21% (n = 360,000) | Potency, µM (highest dose often 92.2 µM), hits mostly inhibitors | AID 651644, 2012 | S. pombe RE007 Vpr strain, BacTiter-Glo ATP luminescence, 24 h; active means well fitted falling curve with a large enough effect; inconclusive means small, poorly fitted or top-dose-only effect; inactive means no such curve, though single readings can be large or run the other way; further: nearly all actives have a fitted effect of over 50% in size
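Fission yeast RE007 carrying one integrated HIV-1 vpr copy, seeded at OD 0.01 in PMG+AL medium with 23 nL pinned compound. Grown 24 h at 30 degrees; viability read by BacTiter-Glo luminescence after 5 min.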
Giardia FBPA inh – qHTS Assay for Inhibitors of Fructose-1,6-bisphosphate Aldolase from Giardia Lamblia | Potency, µM (top dose mostly 59.6 µM), usual class: inhibitors | AID 2451, 2010 | A8B2U2 | purified Giardia FBPA | actives 0.71% (n = 290,000); further: nearly all actives have a fitted effect of over 55% in size
Target sequence (A8B2U2 whole entry, looked up): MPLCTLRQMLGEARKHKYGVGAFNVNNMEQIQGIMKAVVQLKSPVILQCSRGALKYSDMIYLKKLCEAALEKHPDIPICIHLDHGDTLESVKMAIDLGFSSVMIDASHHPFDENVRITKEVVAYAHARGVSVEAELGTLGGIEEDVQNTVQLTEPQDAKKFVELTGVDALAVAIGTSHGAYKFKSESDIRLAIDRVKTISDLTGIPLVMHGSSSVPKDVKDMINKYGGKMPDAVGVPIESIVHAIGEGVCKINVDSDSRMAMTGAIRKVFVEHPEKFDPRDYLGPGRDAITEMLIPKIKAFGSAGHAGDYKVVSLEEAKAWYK
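Giardia FBPA (40 nM reagent) was preincubated 10 min at RT with compound (up to 57.5 uM final), then substrate plus GAPDH/TPI/NAD/arsenate coupling system with diaphorase/resazurin was added; resorufin fluorescence (525/598 nm) was read after 20 min.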
FMDV antiviral – High Throughput Screening for Foot and Mouth Disease Virus Antivirals; FMDV antiviral cell-based qHTS; Potency, µM (series often up to 57.9 µM), actives largely listed as inhibitors; actives 1.2% (n = 410,000); AID 1159524, 2015; calls by dose curve; tested in HEK293T cells; further: read-out not given here; nearly all actives have a fitted effect of over 45% in size
HCMV inh – qHTS Assay for inhibitors of the human cytomegalovirus (HCMV). activity change, negative = inhibition, % at 57.5 µM. HFF cells, HCMV-luciferase reporter, 72 h; active compounds read low. actives 4.5% (n = 410,000); in the data active means activity change below about -60%; inconclusive means no clear call, values can overlap the other calls; inactive means above about -39%
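Two compound doses tested in HFFs infected with HCMV-luciferase, MOI 1 PFU/cell, 72 h at 37C. Lysate luminescence read with OneGlo; data normalized against buffer-only and 10uM Salinomycin inhibitor controls.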
Sm TGR block – qHTS Assay for the Inhibitors of Schistosoma Mansoni Peroxiredoxins; purified TGR, DTNB reduction, TNB absorbance 405 nm; actives 3% (n = 360,000); Schistosoma mansoni thioredoxin glutathione reductase (TGR), Q962Y6; AID 485364, 2010; Potency, µM (top dose mostly 114 µM), most hits filed as inhibitors; further: nearly all actives have a fitted effect of over 60% in size
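Kinetic colorimetric format: TGR-catalysed, NADPH-driven DTNB reduction monitored via TNB absorbance. Enzyme dispensed at 20 nM; compound exposure 15 min at room temperature before reaction start.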
A number is an active result; [ ] = dose if it differs, or a comment. Unless noted, the call rests on the fitted dose curve; in most records, active means well fitted curve in the direction sought with a large enough effect; inconclusive means small, poorly fitted or top-dose-only effect, or another doubt; inactive means no such curve, though single readings can be large; an effect the other way counts as inactive or inconclusive.

What do the screens show for `Cc1nc2ccc(S(=O)(=O)NC(C(=O)NCc3ccco3)C(C)C)cc2s1` (stereo unspecified)?
Tb PYK inh: inactive; RE007 growth inh: inactive; Giardia FBPA inh: inactive; FMDV antiviral: inactive; HCMV inh: -64; Sm TGR block: inactive

How did Cc1c2cnn(-c3ccccc3)c(=O)c2c(C)n1CCCC(=O)Nc1cccc(F)c1 do in these assays?
Tb PYK inh: inactive; FMDV antiviral: inactive; HCMV inh: inactive; Sm TGR block: inconclusive

How did O=C(CSc1nc2ccccc2c(=O)n1Cc1ccco1)c1ccccc1 do in these assays?
Tb PYK inh: inactive; RE007 growth inh: inactive; Giardia FBPA inh: inactive; FMDV antiviral: inactive; HCMV inh: -69; Sm TGR block: inactive

How did Cc1cccc(-n2c3nc(=O)[nH]c(=O)c-3cc3cc([N+](=O)[O-])ccc32)c1 do in these assays?
Tb PYK inh: inactive; RE007 growth inh: inactive; Giardia FBPA inh: inactive; FMDV antiviral: 35µM; HCMV inh: -66; Sm TGR block: inactive

Results for O=C1NC(=O)C(=Cc2coc3ccc(O)cc3c2=O)C(=O)N1 ?
Tb PYK inh: inconclusive; RE007 growth inh: inactive; Giardia FBPA inh: inactive; FMDV antiviral: inconclusive; HCMV inh: inactive; Sm TGR block: inconclusive

How did CCc1cc(-c2n[nH]c(=S)n2-c2cccc(C)c2)cs1 do in these assays?
Tb PYK inh: 11.2µM; RE007 growth inh: inactive; Giardia FBPA inh: inactive; FMDV antiviral: inactive; HCMV inh: inactive; Sm TGR block: inactive

What do the screens show for `COc1cccc(NC(=O)COc2ncnc3sc(C)c(C)c23)c1`?
Tb PYK inh: inactive; RE007 growth inh: inactive; Giardia FBPA inh: inactive; FMDV antiviral: inactive; HCMV inh: inactive; Sm TGR block: inactive

How did Fc1ccc(NC(=S)Nc2ccc(Cl)cc2)cc1 do in these assays?
Tb PYK inh: inactive; RE007 growth inh: inactive; Giardia FBPA inh: inactive; FMDV antiviral: inactive; HCMV inh: -78; Sm TGR block: inconclusive

What do the screens show for `CCOc1ccc(C2C(C(=O)c3ccco3)=C(O)C(=O)N2CCN2CCOCC2)cc1OCC` (stereo unspecified)?
Tb PYK inh: inactive; RE007 growth inh: inactive; Giardia FBPA inh: inactive; FMDV antiviral: inactive; HCMV inh: inactive; Sm TGR block: inconclusive

How did O=C(CSc1nc(-c2ccccc2)c(-c2ccccc2)[nH]1)Nc1ccc2c(c1)OCO2 do in these assays?
Tb PYK inh: inactive; RE007 growth inh: inactive; Giardia FBPA inh: inactive; FMDV antiviral: inactive; HCMV inh: -68; Sm TGR block: inactive

Results for COc1ccc(S(=O)(=O)N2CCOCC2)cc1NC(=O)c1cc2c(s1)CCCC2 ?
Tb PYK inh: inactive; RE007 growth inh: inactive; Giardia FBPA inh: inactive; FMDV antiviral: inactive; HCMV inh: -68.8; Sm TGR block: inactive

How did CCc1ccc(CNC(=O)c2ccc(CSc3nc4ccncc4n3Cc3ccc(OC)cc3)cc2)cc1 do in these assays?
Tb PYK inh: inactive; FMDV antiviral: inactive; HCMV inh: inactive; Sm TGR block: inactive

What do the screens show for `COCCCNC(=O)c1cccn2c(=O)c3cc4ccccc4cc3nc12`?
Tb PYK inh: inactive; RE007 growth inh: inactive; Giardia FBPA inh: inconclusive; FMDV antiviral: inactive; HCMV inh: -81; Sm TGR block: inactive

What do the screens show for `O=C(/C=C/c1ccc(Cl)cc1)NC1CCS(=O)(=O)C1` (stereo unspecified)?
Tb PYK inh: inactive; RE007 growth inh: inactive; Giardia FBPA inh: inactive; FMDV antiviral: inactive; HCMV inh: inconclusive; Sm TGR block: inactive

What do the screens show for `CN(C)S(=O)(=O)c1ccc(SCC(=O)Nc2cccc(S(=O)(=O)N3CCCC3)c2)nc1`?
Tb PYK inh: inactive; RE007 growth inh: inactive; FMDV antiviral: inactive; HCMV inh: inactive

How did Cn1c(NCc2ccccc2)nc2cc(-c3ccccc3)sc2c1=O do in these assays?
Tb PYK inh: inactive; RE007 growth inh: inactive; FMDV antiviral: inactive; HCMV inh: inactive

What do the screens show for `CCc1cccc(C)c1NC(=O)c1cccc(C(=O)Nc2c(C)cccc2CC)c1`?
Tb PYK inh: inactive; FMDV antiviral: inactive; HCMV inh: inactive; Sm TGR block: inactive

How did CN(C)c1ccc(-n2c(CCC(=O)O)ccc2-c2ccccc2)cc1 do in these assays?
Tb PYK inh: inactive; FMDV antiviral: inactive; HCMV inh: inactive; Sm TGR block: inconclusive

What do the screens show for `COCCNC(=O)c1ccc(CS(=O)(=O)c2ccc(OC)cc2)o1`?
Tb PYK inh: inactive; RE007 growth inh: inactive; Giardia FBPA inh: inactive; FMDV antiviral: inactive; HCMV inh: inactive; Sm TGR block: inactive

How did CCOC(=O)c1c(C)[nH]c(C2=NNC(=NC3CC3)SC2)c1C do in these assays?
Tb PYK inh: 7.9µM; RE007 growth inh: inactive; Giardia FBPA inh: inactive; FMDV antiviral: 22µM; Sm TGR block: inactive

What do the screens show for `O=C(NCc1ccccc1)C1Nc2ccc(OC(F)(F)F)cc2C2C=CCC12` (stereo unspecified)?
Tb PYK inh: inactive; RE007 growth inh: inactive; FMDV antiviral: inconclusive; HCMV inh: inactive

Results for CCc1ccc(CN(C(=O)c2ccc(OC)cc2)C2CCS(=O)(=O)C2)cc1 (stereo unspecified) ?
Tb PYK inh: inactive; FMDV antiviral: inactive; HCMV inh: inactive; Sm TGR block: inactive

Results for CCCN1CCN(CCNC(=O)Nc2cc(C)ccc2OC)CC1 ?
Tb PYK inh: inactive; FMDV antiviral: inactive; HCMV inh: inactive; Sm TGR block: inactive

How did Cc1cccc(CSc2nnc(CCCCCN)o2)c1 do in these assays?
Tb PYK inh: inactive; FMDV antiviral: inactive; HCMV inh: -76; Sm TGR block: inactive

Results for COc1ccc(CNC(=O)Cn2c(=O)cc(-c3ccccc3)c3c(C)nn(C)c32)cc1 ?
Tb PYK inh: inactive; FMDV antiviral: inactive; HCMV inh: inactive; Sm TGR block: inactive

How did CC(C)(C)Nc1nc(C#N)nc(Nc2ccccc2)n1 do in these assays?
Giardia FBPA inh: inactive

Results for C(=NNc1ccc2ccccc2n1)c1ccccn1 ?
Tb PYK inh: inactive; RE007 growth inh: 28µM; FMDV antiviral: 7.9µM; HCMV inh: -101

What do the screens show for `C=C1C(=O)O[C@@H]2C[C@@H](C)[C@@H]3C=CC(=O)[C@@]3(C)[C@@H](OC(=O)CC(=O)O[C@H]3[C@@H]4C(=C)C(=O)O[C@@H]4C[C@@H](C)[C@@H]4C=CC(=O)[C@]43C)[C@H]12`?
Tb PYK inh: inactive; RE007 growth inh: inactive; Giardia FBPA inh: inactive; FMDV antiviral: inconclusive; HCMV inh: -98; Sm TGR block: 1.1µM

How did O=C(c1cnn(-c2nccc(-c3ccccc3F)n2)c1C1CC1)N1CCN(CCO)CC1 do in these assays?
FMDV antiviral: inactive

What do the screens show for `CCN(C(=O)c1cc2c(s1)-c1c(C)cccc1OC2)c1cc(C)ccc1C`?
Tb PYK inh: inactive; FMDV antiviral: inactive; HCMV inh: inactive; Sm TGR block: inactive

Results for Cn1cc(Br)c(C(=O)NNC(=O)c2ccc(Br)cc2)n1 ?
Tb PYK inh: inactive; RE007 growth inh: inactive; Giardia FBPA inh: inactive; FMDV antiviral: inactive; HCMV inh: inactive; Sm TGR block: inactive

Compound activity (PubChem)
